# Source: PubChem
# A549 viability: Nrf2 qHTS screen for inhibitors: counterscreen for cytotoxicity; 390,000 tested, 0.16% active; Potency, µM (titrated, usually from 46 µM), usual class: inhibitors; A549 ARE-Fluc cells, CellTiter-Fluor viability, 18-24 h
#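 Cytotoxicity counterscreen: CellTiter-Fluor fluorescence was measured in A549 ARE_Fluc cells after 18-24 h of compound exposure in a concentration series. The subsequent BugLite luminescent read reports ARE-luciferase activity.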
# Nrf2 activator: qHTS of Nrf2 Activators. AREc32 ARE-luciferase reporter (MCF7-derived line), luminescence, 24 h. Potency, µM (titrated, usually from 46.1 µM), most hits filed as activators. 410,000 tested, 0.31% active. AID 624171, 2012; note: nearly all actives have a fitted effect of over 65% in size
#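 Quantitative high-throughput format: AREc32 reporter cells, 1000 per well, received compound by pin transfer and were incubated 24 hr at 37 deg C, 5% CO2, before Steady-Glo luminescence detection.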
# mIDH1 inhibitor: qHTS for Inhibitors of mutant isocitrate dehydrogenase 1 (IDH1): qHTS. Isocitrate dehydrogenase [NADP] cytoplasmic (Homo sapiens), O75874. IDH1-R132H enzyme, NADPH consumption, diaphorase/resazurin fluorescence. Potency, µM (doses to about 76.6 µM), usual class: inhibitors. 390,000 tested, 0.093% active. AID 602179, 2012; note: nearly all actives have a fitted effect of over 65% in size
# Target sequence (O75874 whole entry R132H, stated change not applied): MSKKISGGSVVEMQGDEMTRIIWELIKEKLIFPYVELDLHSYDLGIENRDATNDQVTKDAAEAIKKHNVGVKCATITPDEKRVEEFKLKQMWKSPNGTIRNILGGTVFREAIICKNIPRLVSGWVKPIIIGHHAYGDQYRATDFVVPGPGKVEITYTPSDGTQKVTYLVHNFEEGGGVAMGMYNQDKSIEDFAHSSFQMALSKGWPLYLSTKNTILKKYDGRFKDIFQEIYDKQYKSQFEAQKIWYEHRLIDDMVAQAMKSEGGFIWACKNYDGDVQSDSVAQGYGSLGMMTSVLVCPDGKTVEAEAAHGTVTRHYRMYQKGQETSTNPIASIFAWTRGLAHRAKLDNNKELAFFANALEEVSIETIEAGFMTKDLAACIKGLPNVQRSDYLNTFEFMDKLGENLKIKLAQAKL
#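 IDH1-R132H (0.5 ug/mL) preincubated 30 min with compound, then NADPH (0.016 mM) and alpha-KG (2 mM) added; 80 min at RT, pH 7.5. Remaining NADPH coupled via diaphorase/resazurin to fluorescence (540/590 nm); concentration-response curves normalized to no-enzyme control.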
# Nrf2 block: Nrf2 qHTS screen for inhibitors; A549 ARE-Fluc reporter, luciferase luminescence, 18-24 h; Potency, µM (highest dose often 46 µM), actives largely listed as inhibitors; 360,000 tested, 2.1% active; AID 504444, 2011; note: nearly all actives have a fitted effect of over 60% in size
#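 In this cell-based qHTS, ARE-driven firefly luciferase in A549 cells reports Nrf2 activity; the luminescent signal after BugLite lysis is the measured value, with a prior CellTiter-Fluor read for cell health.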
# ELG1 repair inh: qHTS screen for small molecules that inhibit ELG1-dependent DNA repair in human embryonic kidney (HEK293T) cells expressing luciferase-tagged ELG1; HEK293T ELG1-luciferase reporter, luminescence, 16 h; DNA damage induced by 5-fluorouridine; Potency, µM (titrated, usually from 46.1 µM), actives largely listed as inhibitors; 330,000 tested, 2.3% active; note: nearly all actives have a fitted effect of over 55% in size
#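 Cells (2,000 per well) received 5-fluorouridine plus test compound or DMSO and were incubated 16 hr at 37 °C, 5% CO2. Luciferase activity was read by luminescence 30 min after ONE-Glo addition; signal suppression marked inhibition of damage-induced ELG1 function.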
# A number is an active result; – = inactive; ? = inconclusive; · = not tested or not shown. An excerpt weighted towards active compounds, which were near 3.8% of everything screened. Calls come from the whole dose curve; as a rule, active = well fitted curve in the direction sought with a large enough effect; inconclusive = small, poorly fitted or top-dose-only effect, or another doubt; inactive = no such curve, though single readings can be large; an effect the other way counts as inactive or inconclusive.
SMILES,A549 viability,Nrf2 activator,mIDH1 inhibitor,Nrf2 block,ELG1 repair inh
Cc1cccc(-c2nnc(SCc3cc(=O)c4cccc(Cl)c4[nH]3)n2C)c1,–,–,–,·,·
Cc1ccccc1NC(=O)N1CCCC(c2nc(-c3ccc(C(C)C)cc3)no2)C1 (stereo not given),?,–,–,5.8µM,?
CCOC(=O)c1cc(-c2ccccc2)n(CCC(=O)Nc2ccc(C(F)(F)F)cc2)c1C,?,–,–,·,·
Cc1cc(C)n(CC(=O)Nc2ccc(F)c(F)c2)c(=O)c1C#N,–,–,–,·,·
Cc1ccc(OCc2nnc(SCC(=O)O)n2-c2ccccc2)cc1,–,–,–,–,·
Cc1ccc(-c2nnc(N3CCN(c4ccccn4)CC3)c3ccccc23)cc1,?,–,–,23µM,16µM
Cc1ccc(-c2cc3c(n2-c2ccccc2F)CC(C)(C)CC3=O)cc1,–,–,–,–,·
CCOC(=O)c1c(C)oc2nc(C)nc(N3CCN(c4cccc(C(F)(F)F)c4)CC3)c12,–,–,–,?,·
OC1CCCN(c2c3c(nc4cc(-c5cccc(F)c5)nn24)CCCC3)C1 (stereo not given),?,–,?,?,?
COc1ccc(-c2nc(N)n(C(=O)c3ccc(C)cc3)n2)cc1,–,–,–,10µM,–
CSCC[C@@H](C(=O)NCCCCCCCCCCC(=O)N1CCN(C(=O)OC(C)(C)C)CC1)n1cc(CCO)nn1,–,–,–,?,18µM
CC(C)CNC(=O)c1c(N)n(/N=C/c2cccnc2)c2nc3ccccc3nc12,·,·,·,·,–
CCC(C)NC(=O)C1CCC(CNS(=O)(=O)c2ccc3c(c2)CC(C)N3C(C)=O)CC1 (stereo not given),–,–,–,–,–
COc1ccc(Br)cc1C1Nc2cccc3cccc(c23)N1,–,13µM,–,–,–
Cc1cc2c(cc1S(=O)(=O)CCC(=O)N1CCCC(C)C1)OCC(=O)N2 (stereo not given),–,–,–,–,·
CCOc1cc(CNC(=O)CCCn2c(=O)c3cccn3c3cccnc32)cc(OCC)c1OCC,–,–,–,?,16µM
CCC(=O)C1=C(c2cccc(OC)c2)N(C(=O)CC)n2c(nnc2C2CCCCC2)S1,–,–,–,·,·
CCN(CC)C(=O)c1ccccc1NC(=O)c1cccc(S(=O)(=O)N2CCC(C)CC2)c1,–,–,–,·,·
COc1ccccc1N1CCN(C(=S)Nc2ccc3nc(N4CCOCC4)cc(C)c3c2)CC1,–,–,–,–,18µM
COc1ccc(Cl)cc1NC(=O)CN(C)C(=O)c1n[nH]c2ccccc12,–,–,–,?,8.2µM
Cc1cccc(Cc2c(C)nc3c(-c4ccccc4)c(C)[nH]n3c2=O)c1,?,–,–,5.8µM,·
Cc1ccc(OCC(=O)N(Cc2ccc(N(C)C)cc2)CC2CCCO2)cc1C (stereo not given),–,–,–,–,·
Cc1csc2c(N3CCN(C(=O)Nc4ccc(OC(F)(F)F)cc4)CC3)ncnc12,–,–,–,21µM,?
CCOC(=O)Cn1nc(C)c(NC(=O)COc2ccc(Cl)cc2C)c1C,–,–,·,23µM,·
CCOc1ccc2oc(C(=O)N(Cc3nnc(-c4ccccc4Cl)o3)C3CC3)c(C)c2c1,–,–,–,?,9.2µM
SMILES,A549 viability,Nrf2 activator,mIDH1 inhibitor,Nrf2 block,ELG1 repair inh
COc1cccc(NC(=O)CN(C)C(=O)c2ccccc2Sc2ccccc2C#N)c1,–,–,–,–,?
CCCCOc1cccc(C(=O)Nc2cccc(-c3nc4ncccc4o3)c2C)c1,–,–,–,16.4µM,·
COc1ccccc1N1CCN(C(=O)C2c3ccccc3Oc3ccccc32)CC1,?,–,–,–,?
Nc1nnc(SCC(=O)NNC(=O)c2ccccc2F)s1,–,–,–,–,–
O=C1C(NS(=O)(=O)c2ccc(Br)cc2)=C(N2CCCCC2)C(=O)c2ccccc21,–,–,–,–,–
Cc1nc2ccc(NS(=O)(=O)c3ccccc3F)cc2s1,–,–,–,?,–
Cc1ccc(-c2nn3c(-c4ccc(C)cc4)nnc3c3ccccc23)cc1,–,–,?,–,·
CC(C)c1ccc(NC(=O)c2cc(Br)ccc2Br)cc1,?,7.1µM,–,–,–
O=C1c2ccccc2C(=O)N1CCCCN(C(=O)c1cc2ccccc2oc1=O)c1ccc(Cl)cc1,–,–,–,–,23µM
CCOc1ccccc1-c1nnc2n1N=C(c1ccc(OC)c(OC)c1)CS2,–,·,·,?,·
Cc1ccc(S(=O)(=O)N(C)C)cc1NC(=O)c1c(-c2c(F)cccc2Cl)noc1C,–,–,–,–,25.9µM
CC(C)(C)OC(=O)N1CCC(NC(=O)c2ncn(Cc3ccccc3)c2C(=O)NC2CCN(C(=O)OC(C)(C)C)CC2)CC1,–,–,–,?,?
CN(C)CCCNc1c2c(nc3ccccc13)CCC2,13µM,–,–,–,–
COc1ccc(OC)c(-c2nc(C(=O)NCC3CCCO3)cc3c2[nH]c2ccccc23)c1 (stereo not given),–,–,–,?,?
N#Cc1c(NC(=O)c2ccc([N+](=O)[O-])o2)sc2c1CCC2,?,?,–,–,?
COc1ccc(Nc2nc(N3CCCC3)c3ccccc3n2)cc1,–,–,–,?,9.2µM
Cc1ccccc1-c1nc2cc(NC(=O)COc3ccc(F)cc3)ccc2o1,–,–,·,–,·
O=C(Nc1ccc(N2CCCCC2)c(Cl)c1)c1ncn[nH]1,–,–,–,8.2µM,?
CC1CCCCN1S(=O)(=O)c1ccc(C(=O)Nc2nnc(-c3ccco3)o2)cc1 (stereo not given),?,–,–,20.6µM,?
N#CN1CCC(NC(=O)c2cccc(C(F)(F)F)c2)CC1,–,·,·,–,·
CC(=O)c1cccc(NC(=O)c2ccc(N(Cc3ccccc3C)S(C)(=O)=O)cc2)c1,–,–,–,·,26µM
CCOC(=O)Cc1ccc(NC(=O)c2ccc(C(C)(C)C)cc2)cc1,?,–,–,2.6µM,18µM
COc1ccccc1-n1cnc2c(c1=O)c1nc3ccccc3nc1n2-c1ccc(C)c(C)c1,?,–,–,5.8µM,?
CC(=O)c1ccccc1OCC(O)CN1CCN(CCN2C(=O)c3cccc4cccc(c34)C2=O)CC1 (stereo not given),?,–,–,?,?
COc1ccc2nc(NC(=O)c3ccccc3C(=O)O)sc2c1,–,–,–,–,–
NC(=O)Cc1nc(-c2ccc([N+](=O)[O-])cc2)cs1,–,–,–,–,18µM
O=C(Nc1noc2ccccc12)c1ccc(F)cc1,–,–,·,?,·
COc1cccc(-n2c(SCC(=O)Nc3sc4c(c3C(N)=O)CCC4)nc3ccccc3c2=O)c1,–,–,–,?,6.5µM
Clc1ccccc1-c1nc(-c2ccncc2)no1,–,11.2µM,–,?,?
O=C1CN=C(Nc2cccc(C(F)(F)F)c2)N1C1CCCC1,–,–,–,14.6µM,–
